Test results: the supplement of paper PMC10849652
The full data set covers some 8,800 targets. This sample favours those with a hit. About 0.5% of all pairs of compound and target were hits.

The targets below were run with C#Cc1cccc(Nc2ncnc3cc(OCCOC)c(OCCOC)cc23)c1 [erlotinib] (assay: log2 fold change, soluble protein after heating vs DMSO (PISA); higher = thermal stabilisation; K562 lysate, 10 uM; active = over 0.2 and 3.5 SD of the protein, either way, in both replicates (recomputed)).
How it was run: (§1)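 A 30 min treatment with 10 μM compound was applied to crude K562 extract at 1 mg/mL protein in PBS pH 7.4 with 1 mM MgCl2. Heating for 3 min spanned 48°C-58°C, after which aliquots were pooled, adjusted to 0.5% NP-40 at 4°C and spun at 21,000xg for 90 min. TMTpro 16plex LC-MS/MS of the supernatant, with channel sums equalised, gave values recorded as log-two fold change in thermal stability against solvent controls, from duplicates.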

Chain of UniProt Q86UK7 (Q86UK7 whole entry, looked up): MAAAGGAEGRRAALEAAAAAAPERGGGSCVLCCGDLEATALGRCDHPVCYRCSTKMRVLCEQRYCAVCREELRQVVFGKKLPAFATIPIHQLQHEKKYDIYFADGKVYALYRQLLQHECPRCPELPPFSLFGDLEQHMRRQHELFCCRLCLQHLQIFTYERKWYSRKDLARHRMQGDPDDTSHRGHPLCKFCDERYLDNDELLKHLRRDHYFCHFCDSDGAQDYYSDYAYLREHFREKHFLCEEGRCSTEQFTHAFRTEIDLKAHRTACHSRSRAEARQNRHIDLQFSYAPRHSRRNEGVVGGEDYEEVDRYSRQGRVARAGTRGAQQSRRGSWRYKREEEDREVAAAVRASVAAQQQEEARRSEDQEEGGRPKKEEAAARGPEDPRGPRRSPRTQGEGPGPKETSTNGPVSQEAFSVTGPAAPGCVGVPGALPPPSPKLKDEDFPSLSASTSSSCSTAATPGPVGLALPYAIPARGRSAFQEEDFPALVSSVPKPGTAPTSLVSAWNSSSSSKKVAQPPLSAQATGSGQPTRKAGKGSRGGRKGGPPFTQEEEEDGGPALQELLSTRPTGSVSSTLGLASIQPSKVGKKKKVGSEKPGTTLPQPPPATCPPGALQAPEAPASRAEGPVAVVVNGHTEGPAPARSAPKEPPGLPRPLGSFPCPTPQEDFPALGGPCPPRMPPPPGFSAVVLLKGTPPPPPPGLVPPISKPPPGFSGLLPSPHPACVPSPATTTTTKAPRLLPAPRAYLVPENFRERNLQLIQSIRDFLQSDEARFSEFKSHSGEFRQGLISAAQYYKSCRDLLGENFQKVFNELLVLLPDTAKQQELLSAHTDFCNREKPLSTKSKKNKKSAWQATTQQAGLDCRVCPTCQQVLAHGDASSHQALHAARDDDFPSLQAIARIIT
Chain of UniProt Q8IX07 (Q8IX07 whole entry, looked up): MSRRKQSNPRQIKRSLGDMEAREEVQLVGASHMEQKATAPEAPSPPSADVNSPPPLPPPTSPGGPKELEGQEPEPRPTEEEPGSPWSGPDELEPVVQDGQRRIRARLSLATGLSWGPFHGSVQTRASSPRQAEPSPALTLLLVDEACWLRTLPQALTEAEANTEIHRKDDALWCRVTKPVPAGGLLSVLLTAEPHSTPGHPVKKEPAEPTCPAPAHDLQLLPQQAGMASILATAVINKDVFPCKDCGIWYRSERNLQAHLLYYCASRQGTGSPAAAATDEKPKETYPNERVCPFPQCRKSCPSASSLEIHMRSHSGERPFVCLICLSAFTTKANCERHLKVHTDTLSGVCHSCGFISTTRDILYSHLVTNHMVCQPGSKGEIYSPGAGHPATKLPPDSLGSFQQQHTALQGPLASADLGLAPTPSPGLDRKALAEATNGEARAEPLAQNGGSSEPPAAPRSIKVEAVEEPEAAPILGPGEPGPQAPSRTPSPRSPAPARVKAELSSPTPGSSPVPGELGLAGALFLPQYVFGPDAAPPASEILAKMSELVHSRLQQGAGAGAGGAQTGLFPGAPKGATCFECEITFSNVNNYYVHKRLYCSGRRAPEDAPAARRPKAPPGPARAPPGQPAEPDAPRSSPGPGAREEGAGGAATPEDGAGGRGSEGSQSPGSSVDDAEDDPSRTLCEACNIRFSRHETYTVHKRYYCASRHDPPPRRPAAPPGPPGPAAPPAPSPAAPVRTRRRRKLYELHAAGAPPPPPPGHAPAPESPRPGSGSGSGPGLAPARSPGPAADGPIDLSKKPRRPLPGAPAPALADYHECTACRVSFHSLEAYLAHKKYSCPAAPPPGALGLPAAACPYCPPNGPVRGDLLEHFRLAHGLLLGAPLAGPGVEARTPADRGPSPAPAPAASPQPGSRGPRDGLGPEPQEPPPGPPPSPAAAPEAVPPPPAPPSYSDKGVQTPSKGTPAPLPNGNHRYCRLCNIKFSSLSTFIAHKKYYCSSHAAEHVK
Chain of UniProt Q08AM6 (Q08AM6 whole entry, looked up): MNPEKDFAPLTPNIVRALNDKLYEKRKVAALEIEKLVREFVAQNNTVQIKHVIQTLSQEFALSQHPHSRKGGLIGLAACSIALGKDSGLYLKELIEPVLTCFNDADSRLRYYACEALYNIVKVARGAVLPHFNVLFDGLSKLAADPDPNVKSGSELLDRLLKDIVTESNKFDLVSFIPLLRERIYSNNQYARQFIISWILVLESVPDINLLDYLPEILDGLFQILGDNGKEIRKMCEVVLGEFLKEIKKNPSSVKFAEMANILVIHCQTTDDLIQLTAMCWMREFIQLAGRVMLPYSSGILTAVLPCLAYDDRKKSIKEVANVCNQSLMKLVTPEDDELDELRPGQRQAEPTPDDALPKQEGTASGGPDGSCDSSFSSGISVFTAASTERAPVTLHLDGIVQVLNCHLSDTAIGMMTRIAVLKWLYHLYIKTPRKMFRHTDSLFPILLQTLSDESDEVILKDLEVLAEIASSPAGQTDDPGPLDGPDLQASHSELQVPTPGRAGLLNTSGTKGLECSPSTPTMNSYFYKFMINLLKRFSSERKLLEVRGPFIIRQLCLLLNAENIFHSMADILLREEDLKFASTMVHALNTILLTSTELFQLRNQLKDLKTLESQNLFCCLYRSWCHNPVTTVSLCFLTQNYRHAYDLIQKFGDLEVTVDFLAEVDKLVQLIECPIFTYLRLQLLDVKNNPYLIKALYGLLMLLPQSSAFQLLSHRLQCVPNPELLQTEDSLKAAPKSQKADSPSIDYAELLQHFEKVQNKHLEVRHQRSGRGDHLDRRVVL
Chain of UniProt Q9H269 (Q9H269 whole entry, looked up): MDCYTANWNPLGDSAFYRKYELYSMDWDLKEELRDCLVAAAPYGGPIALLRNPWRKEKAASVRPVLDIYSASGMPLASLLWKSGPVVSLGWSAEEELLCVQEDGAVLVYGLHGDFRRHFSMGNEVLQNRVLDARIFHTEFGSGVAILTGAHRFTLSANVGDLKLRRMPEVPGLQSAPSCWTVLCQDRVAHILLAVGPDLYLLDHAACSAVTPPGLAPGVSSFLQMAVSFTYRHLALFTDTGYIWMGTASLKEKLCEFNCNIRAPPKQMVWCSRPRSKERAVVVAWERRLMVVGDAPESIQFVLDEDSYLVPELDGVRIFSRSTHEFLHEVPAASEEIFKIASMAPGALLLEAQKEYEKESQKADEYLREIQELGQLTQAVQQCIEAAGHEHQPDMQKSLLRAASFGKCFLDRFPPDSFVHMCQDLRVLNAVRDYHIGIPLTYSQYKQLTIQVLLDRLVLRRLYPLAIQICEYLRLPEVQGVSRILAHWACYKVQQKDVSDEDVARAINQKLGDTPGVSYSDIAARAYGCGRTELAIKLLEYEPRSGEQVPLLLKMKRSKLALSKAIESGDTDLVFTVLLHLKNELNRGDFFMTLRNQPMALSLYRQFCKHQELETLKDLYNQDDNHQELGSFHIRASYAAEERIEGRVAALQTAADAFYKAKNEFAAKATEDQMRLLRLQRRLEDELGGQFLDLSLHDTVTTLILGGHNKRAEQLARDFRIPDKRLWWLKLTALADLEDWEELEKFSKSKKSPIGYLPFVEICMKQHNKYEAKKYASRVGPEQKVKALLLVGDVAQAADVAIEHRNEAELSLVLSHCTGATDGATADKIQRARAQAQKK
Chain of UniProt O00258 (O00258 whole entry, looked up): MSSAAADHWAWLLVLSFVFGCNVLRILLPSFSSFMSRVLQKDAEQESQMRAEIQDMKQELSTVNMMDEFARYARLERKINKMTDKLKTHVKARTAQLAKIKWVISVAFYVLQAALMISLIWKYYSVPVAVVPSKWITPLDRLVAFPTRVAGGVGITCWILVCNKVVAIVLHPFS
Chain of UniProt Q9UKY1 (Q9UKY1 whole entry, looked up): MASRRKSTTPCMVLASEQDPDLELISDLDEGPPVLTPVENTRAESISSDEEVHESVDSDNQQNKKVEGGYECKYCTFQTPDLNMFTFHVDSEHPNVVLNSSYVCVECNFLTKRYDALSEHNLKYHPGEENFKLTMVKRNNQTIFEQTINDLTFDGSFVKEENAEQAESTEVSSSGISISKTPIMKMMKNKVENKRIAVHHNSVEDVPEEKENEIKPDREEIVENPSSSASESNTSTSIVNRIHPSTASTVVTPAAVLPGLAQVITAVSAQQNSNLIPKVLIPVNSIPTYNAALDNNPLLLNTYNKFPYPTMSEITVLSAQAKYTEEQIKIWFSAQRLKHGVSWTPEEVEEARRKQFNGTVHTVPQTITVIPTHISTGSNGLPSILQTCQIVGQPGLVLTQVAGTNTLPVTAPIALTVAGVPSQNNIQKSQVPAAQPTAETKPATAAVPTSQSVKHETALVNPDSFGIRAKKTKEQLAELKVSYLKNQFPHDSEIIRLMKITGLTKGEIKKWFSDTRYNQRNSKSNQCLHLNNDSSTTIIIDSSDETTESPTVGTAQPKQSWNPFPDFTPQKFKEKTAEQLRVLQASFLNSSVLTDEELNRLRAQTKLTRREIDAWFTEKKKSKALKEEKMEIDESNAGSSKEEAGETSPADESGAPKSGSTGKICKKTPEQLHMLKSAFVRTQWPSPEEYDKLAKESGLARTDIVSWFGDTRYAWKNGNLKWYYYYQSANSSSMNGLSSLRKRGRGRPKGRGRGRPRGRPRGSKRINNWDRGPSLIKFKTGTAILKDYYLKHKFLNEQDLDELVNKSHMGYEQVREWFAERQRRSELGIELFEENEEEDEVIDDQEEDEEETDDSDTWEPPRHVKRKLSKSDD
Chain of UniProt P22695 (P22695 whole entry, looked up): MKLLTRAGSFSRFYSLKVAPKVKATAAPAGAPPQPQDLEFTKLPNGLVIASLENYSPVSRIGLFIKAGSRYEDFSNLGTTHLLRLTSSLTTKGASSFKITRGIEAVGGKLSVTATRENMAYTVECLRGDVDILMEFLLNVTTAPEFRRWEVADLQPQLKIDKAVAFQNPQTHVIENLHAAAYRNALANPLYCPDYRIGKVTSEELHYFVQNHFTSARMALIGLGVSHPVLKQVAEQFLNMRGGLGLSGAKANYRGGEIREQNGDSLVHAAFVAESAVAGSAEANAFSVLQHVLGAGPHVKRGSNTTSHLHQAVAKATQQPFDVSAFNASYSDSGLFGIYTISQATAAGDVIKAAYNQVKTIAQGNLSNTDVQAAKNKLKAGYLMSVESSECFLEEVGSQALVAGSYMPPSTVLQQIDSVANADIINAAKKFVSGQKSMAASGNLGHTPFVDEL

| Target | log2 fold change |
| --- | --- |
| USP9X (UniProt Q93008) | 0.034 (inactive) |
| ZMYM1 (UniProt Q5SVZ6) | -0.041 (inactive) |
| ZNF598 isoform 3 (UniProt Q86UK7) | -0.001 (inactive) |
| VAV1 (UniProt P15498) | 0.02 (inactive) |
| WDR7 (UniProt Q9Y4E6) | 0.05 (inactive) |
| VPS11 (UniProt Q9H270) | 0.049 (inactive) |
| ZNF318 (UniProt Q5VUA4) | 0.026 (inactive) |
| VAC14 (UniProt Q08AM6) | -0.007 (inactive) |
| VPS41 (UniProt P49754) | 0.032 (inactive) |
| ZNHIT6 (UniProt Q9NWK9) | 0.059 (inactive) |
| ZZEF1 (UniProt O43149) | 0.008 (inactive) |
| VPS16 (UniProt Q9H269) | 0.059 (inactive) |
| ZHX1 (UniProt Q9UKY1) | 0.02 (inactive) |
| ZC3H13 (UniProt Q5T200) | 0.081 (inactive) |
| VRK1 (UniProt Q99986) | 0.009 (inactive) |
| VPS54 (UniProt Q9P1Q0) | -0.018 (inactive) |

| Target | log2 fold change |
| --- | --- |
| WDR45 isoform 2 (UniProt Q9Y484) | -0.047 (inactive) |
| XAB2 (UniProt Q9HCS7) | 0.049 (inactive) |
| YTHDF3 (UniProt Q7Z739) | -0.009 (inactive) |
| XPO6 (UniProt Q96QU8) | 0.091 (inactive) |
| WRB (UniProt O00258) | -0.043 (inactive) |
| XPOT (UniProt O43592) | 0.017 (inactive) |
| VPS18 (UniProt Q9P253) | 0.018 (inactive) |
| WDR3 (UniProt Q9UNX4) | -0.036 (inactive) |
| USP8 (UniProt P40818) | -0.011 (inactive) |
| ZFPM1 (UniProt Q8IX07) | 0.015 (inactive) |
| VRK2 (UniProt Q86Y07) | 0.04 (inactive) |
| WDR91 (UniProt A4D1P6) | 0.02 (inactive) |
| WDR20 isoform 7 (UniProt Q8TBZ3) | -0.001 (inactive) |
| YRDC (UniProt Q86U90) | 0.009 (inactive) |
| UQCRC2 (UniProt P22695) | 0 (inactive) |

These targets were tested with C/C(=N\NC(=O)C1=CC(=CC=C1)S(=O)(=O)N2CCOCC2)/C3=C(C=CC(=C3)Cl)O in the same assay as above.
How it was run: as §1

| Target | log2 fold change |
| --- | --- |
| USP9X (UniProt Q93008) | 0.013 (inactive) |
| ZMYM1 (UniProt Q5SVZ6) | -0.027 (inactive) |
| ZNF598 isoform 3 (UniProt Q86UK7) | -0.003 (inactive) |
| VAV1 (UniProt P15498) | 0.081 (inactive) |
| WDR7 (UniProt Q9Y4E6) | -0.076 (inactive) |
| VPS11 (UniProt Q9H270) | -0.037 (inactive) |
| ZNF318 (UniProt Q5VUA4) | -0.033 (inactive) |
| VAC14 (UniProt Q08AM6) | 0.02 (inactive) |
| VPS41 (UniProt P49754) | 0.073 (inactive) |
| ZNHIT6 (UniProt Q9NWK9) | 0.475 (inactive) |
| ZZEF1 (UniProt O43149) | -0.019 (inactive) |
| VPS16 (UniProt Q9H269) | 0.026 (inactive) |
| ZHX1 (UniProt Q9UKY1) | -0.094 (inactive) |
| ZC3H13 (UniProt Q5T200) | 0.003 (inactive) |
| VRK1 (UniProt Q99986) | -0.05 (inactive) |
| VPS54 (UniProt Q9P1Q0) | -0.061 (inactive) |

| Target | log2 fold change |
| --- | --- |
| WDR45 isoform 2 (UniProt Q9Y484) | -0.032 (inactive) |
| XAB2 (UniProt Q9HCS7) | -0.088 (inactive) |
| YTHDF3 (UniProt Q7Z739) | -0.003 (inactive) |
| XPO6 (UniProt Q96QU8) | -0.024 (inactive) |
| WRB (UniProt O00258) | 0.208 (inactive) |
| XPOT (UniProt O43592) | -0.013 (inactive) |
| VPS18 (UniProt Q9P253) | 0.056 (inactive) |
| WDR3 (UniProt Q9UNX4) | -0.013 (inactive) |
| USP8 (UniProt P40818) | -0.034 (inactive) |
| ZFPM1 (UniProt Q8IX07) | 0.039 (inactive) |
| VRK2 (UniProt Q86Y07) | 0.039 (inactive) |
| WDR91 (UniProt A4D1P6) | 0.04 (inactive) |
| WDR20 isoform 7 (UniProt Q8TBZ3) | -0.105 (inactive) |
| YRDC (UniProt Q86U90) | 0.03 (inactive) |
| UQCRC2 (UniProt P22695) | -0.029 (inactive) |

The targets below were run with C1=CC(=CC=C1C2=NC3=C(N2)C=C(C=C3)C(=O)N)OC4=CC=C(C=C4)Cl in the same assay as above.
How it was run: as §1

| Target | log2 fold change |
| --- | --- |
| USP9X (UniProt Q93008) | -0.008 (inactive) |
| ZMYM1 (UniProt Q5SVZ6) | -0.002 (inactive) |
| ZNF598 isoform 3 (UniProt Q86UK7) | 0.007 (inactive) |
| VAV1 (UniProt P15498) | -0.022 (inactive) |
| WDR7 (UniProt Q9Y4E6) | -0.016 (inactive) |
| VPS11 (UniProt Q9H270) | 0.014 (inactive) |
| ZNF318 (UniProt Q5VUA4) | -0.054 (inactive) |
| VAC14 (UniProt Q08AM6) | -0.004 (inactive) |
| VPS41 (UniProt P49754) | -0.029 (inactive) |
| ZNHIT6 (UniProt Q9NWK9) | 0.062 (inactive) |
| ZZEF1 (UniProt O43149) | -0.012 (inactive) |
| VPS16 (UniProt Q9H269) | 0.048 (inactive) |
| ZHX1 (UniProt Q9UKY1) | 0.082 (inactive) |
| ZC3H13 (UniProt Q5T200) | 0.034 (inactive) |
| VRK1 (UniProt Q99986) | 0.002 (inactive) |
| VPS54 (UniProt Q9P1Q0) | 0.059 (inactive) |

| Target | log2 fold change |
| --- | --- |
| WDR45 isoform 2 (UniProt Q9Y484) | -0.024 (inactive) |
| XAB2 (UniProt Q9HCS7) | -0.012 (inactive) |
| YTHDF3 (UniProt Q7Z739) | -0.035 (inactive) |
| XPO6 (UniProt Q96QU8) | -0.028 (inactive) |
| WRB (UniProt O00258) | 0.027 (inactive) |
| XPOT (UniProt O43592) | -0.041 (inactive) |
| VPS18 (UniProt Q9P253) | -0.032 (inactive) |
| WDR3 (UniProt Q9UNX4) | -0.044 (inactive) |
| USP8 (UniProt P40818) | 0.026 (inactive) |
| ZFPM1 (UniProt Q8IX07) | 0.047 (inactive) |
| VRK2 (UniProt Q86Y07) | 0.113 (inactive) |
| WDR91 (UniProt A4D1P6) | -0.019 (inactive) |
| WDR20 isoform 7 (UniProt Q8TBZ3) | 0.043 (inactive) |
| YRDC (UniProt Q86U90) | -0.001 (inactive) |
| UQCRC2 (UniProt P22695) | 0.006 (inactive) |
